The test system of assay [1] is XIP peptide (Xip251-270) binding. In words: XIP fragment 251-270 binding compounds – biochemical, small-molecule microarray, fluorescence 635/667 nm, 0.1 µg/mL protein, primary screen (AID 1182). The conditions noted are these: fluorescent protein binding, 635 nm, higher = more signal, called active from +8 up or from −8 down.
For another assay, the system named is XIP peptide (Xip251-270). In words: compounds binding XIP fragment 251-270 – biochemical, small-molecule microarray, fluorescence 635/667 nm, 0.5 µg/mL protein, primary screen (AID 1183). The note with it: fluorescence 635 nm, higher = more signal.
Assay [2] in a line: blood-stage malaria parasite viability loss – strain 3D7, DAPI fluorescence, 100 nL, primary screen (AID 1184).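 Note: parasites grown inside human red blood cells in medium with human serum.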 The conditions noted are these: P. falciparum 3D7 growth, 3 d, higher = more signal.
Assay [3] has as its target Homeobox protein Hox-A13 (Mus musculus) (UniProt Q62424). As to the kind of experiment: disruptors of Hoxa13 oligonucleotide interaction – biochemical, fluorescence polarization, labeled oligonucleotide, primary screen (AID 1185). The conditions noted are these: Hoxa13:DNA binding, 15 min, higher = more signal, called active from +8 up or from −8 down. (In general: Fluorescence polarisation rises when a labelled molecule tumbles more slowly, as on binding a larger partner.)

Assay [4] can be described thus: blockers of DNA damage checkpoint Chk1 activation – imaging, HeLa, hydroxyurea, phospho-Chk1 antibody, percent positive cells, primary screen (AID 1186). The note with it: hydroxyurea-induced phospho-Chk1 immunofluorescence imaging, higher = more signal.
Assay [5] can be described thus: blockers of DNA damage checkpoint Chk1 activation – imaging, HeLa, hydroxyurea, phospho-Chk1 nuclear intensity, primary screen (AID 1187). The note with it: hydroxyurea-induced phospho-Chk1 immunofluorescence imaging, higher = more signal.

Each structure is given as a SMILES string. Calls of active or inactive are those of the source. Unless noted, the rule behind the calls is not given here.

Chain of Homeobox protein Hox-A13 (Mus musculus) (Q62424 whole entry, looked up): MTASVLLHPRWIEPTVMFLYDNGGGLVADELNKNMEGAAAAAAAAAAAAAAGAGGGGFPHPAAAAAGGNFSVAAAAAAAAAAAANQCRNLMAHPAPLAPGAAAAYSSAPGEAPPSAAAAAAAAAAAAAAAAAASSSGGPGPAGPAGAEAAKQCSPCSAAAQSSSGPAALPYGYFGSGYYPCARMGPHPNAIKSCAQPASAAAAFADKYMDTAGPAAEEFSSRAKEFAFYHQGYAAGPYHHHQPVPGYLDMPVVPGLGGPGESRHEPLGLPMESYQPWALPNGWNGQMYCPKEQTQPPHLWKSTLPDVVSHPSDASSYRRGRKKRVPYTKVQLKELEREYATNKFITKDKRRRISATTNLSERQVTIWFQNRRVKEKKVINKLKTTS

Regarding `CCOC(=O)C[C@H]1[C@H](OC(=O)c2cc3ccccc3oc2=O)[C@@H](NC(=O)Cc2ccc(OC)cc2)c2cc(OCCCO)ccc2N1C(=O)c1ccccc1`, the composite z-score was 0.48 (inactive) in assay [1] and 0.853 in the assay on XIP peptide (Xip251-270). Moreover, the z-score was -1.9 in assay [2], -2.46 (inactive) in assay [3], 0.907 (inactive) in assay [4] and 0.546 (inactive) in assay [5].

`COC(=O)[C@@]1(Cc2ccc(OC)cc2)[C@H]2c3cc(C(=O)N4CCCC4)n(Cc4ccccc4)c3C[C@H]2CN1C(=O)c1ccccc1`: the results for the composite z-score (in assay [1]; with XIP peptide (Xip251-270)) were 0.738 (inactive) and 0.0127, respectively. Further, the z-score is -1.5 in assay [2], -3.78 (inactive) in assay [3], 0.212 (inactive) in assay [4] and 0.07 (inactive) in assay [5].

As for `Cc1ccc(S[C@]2(C(=O)NCCN3CCOCC3)CC(=O)N(Cc3ccccc3)[C@@H]2c2ccc(CO)cc2I)cc1`, the composite z-score in assay [1] is 0.302 (inactive); with XIP peptide (Xip251-270), 0.0473. The z-score in assay [2] is -1.44; in assay [3], -1.69 (inactive); in assay [4], -0.0659 (inactive); in assay [5], 0.184 (inactive).

For `COCCn1c(C(=O)N2CCCC2)cc2c1C[C@H]1CN(C(=O)c3ccccc3)[C@@](Cc3ccc(F)cc3)(C(=O)OC)[C@@H]21`, the composite z-score in assay [1] is 0.254 (inactive); with XIP peptide (Xip251-270), 0.794. In addition, the z-score in assay [2] is -1.01; in assay [3] it was -5.83 (inactive); in assay [4] it was 0.0536 (inactive); in assay [5], 0.375 (inactive).

Regarding `CCOC(=O)C[C@H]1[C@H](OC(=O)Cc2ccc3c(c2)OCO3)[C@@H](NC(=O)c2ccc(-c3ccccc3)cc2)c2cc(OCCCO)ccc2N1C(=O)c1ccc2ccccc2n1`, the composite z-score in assay [1] is -0.458 (inactive); with XIP peptide (Xip251-270) it was 0.447. Further, the z-score in assay [2] is -2.38; in assay [3], -1.61 (inactive); in assay [4] it was 0.455 (inactive); in assay [5], 0.46 (inactive).

For the compound `COc1ccc(C(O)C2C=CC3C(=O)N(c4ccccc4)C(=O)C3N2Nc2ccccc2F)cc1OCc1ccccc1` (centres undefined), the composite z-score in assay [1] is 1.26 (inactive); in the assay on XIP peptide (Xip251-270) it was 0.698. Also, the z-score was -0.193 in assay [2], -0.0495 (inactive) in assay [3], -0.75 (inactive) in assay [4] and -1.22 (inactive) in assay [5].

With `CCOC(=O)[C@H]1C/C=C/C[C@H](C(=O)OCC)C(=O)O[C@H]2[C@@H](OC)O[C@H](CO)[C@@H](OC(=O)Nc3ccc(C#N)cc3)[C@@H]2OC1=O`, the composite z-score was 1.09 (inactive) in assay [1] and 0.84 in the assay on XIP peptide (Xip251-270). The z-score in assay [2] is -2.07; in assay [3] it was -1.69 (inactive); in assay [4], -0.892 (inactive); in assay [5], -1.88 (inactive).

For `C=C(CCCC)/C(=C/C[C@@H](OC(C)=O)c1ccccc1OCCO)c1cnc2ccccc2c1`, the composite z-score in assay [1] is -0.475 (inactive); with XIP peptide (Xip251-270) it was 0.234. Moreover, the z-score is -3.01 in assay [2], -5.06 (inactive) in assay [3], 1.11 (inactive) in assay [4] and 0.212 (inactive) in assay [5].

On to `COc1ccc(C(=O)Nc2cccc(CN3C(=O)[C@]4(O[C@H](CCO)[C@@H]([Si](C)(C)c5ccc(OC)cc5)[C@@H]4C)c4ccccc43)c2)cc1`, for which the composite z-score is -0.0488 (inactive) in assay [1] and 0.639 in the assay on XIP peptide (Xip251-270). The z-score in assay [2] is -2.85; in assay [3] it was -2.45 (inactive); in assay [4], -0.204 (inactive); in assay [5] it was -0.881 (inactive).

As to `CN1C(=O)C2C=CC(C(O)c3ccccc3)N(Nc3ccccc3)C2C1=O` (centres undefined), the composite z-score was 0.599 (inactive) in assay [1] and 0.357 with XIP peptide (Xip251-270). For the same compound, the z-score in assay [2] is -0.206; in assay [3] it was -2.83 (inactive); in assay [4] it was 0.861 (inactive); in assay [5], 0.163 (inactive).

`O=C1[C@H]2C=C(Br)[C@H](C[C@@H]2c2ccccc2)[C@@]12CO2`: the composite z-score is 0.122 (inactive) in assay [1] and 0.31 with XIP peptide (Xip251-270). For the same compound, the z-score in assay [2] is -0.391; in assay [3] it was -1.29 (inactive); in assay [4] it was -0.155 (inactive); in assay [5], -0.0519 (inactive).

Turning to `COc1ccc(C(=O)Nc2ccc(CN3C(=O)[C@@]4(O[C@@H](CCO)[C@H]([Si](C)(C)c5ccc(OC)cc5)[C@H]4C)c4ccccc43)cc2)cc1`, the composite z-score in assay [1] was 0.264 (inactive); with XIP peptide (Xip251-270) it was 0.758. Moreover, the z-score is -2.74 in assay [2], -1.17 (inactive) in assay [3], -0.0822 (inactive) in assay [4] and -0.0421 (inactive) in assay [5].

As for `COCCCN1C(=O)[C@@]2(Cc3ccccc31)c1ccccc1C(=O)N(Cc1ccccc1C(F)(F)F)[C@H]2c1ccc(CO)cc1`, the composite z-score in assay [1] was -0.219 (inactive); with XIP peptide (Xip251-270), 0.55. Moreover, the z-score in assay [2] was -0.698; in assay [3], -0.825 (inactive); in assay [4], 0.25 (inactive); in assay [5], 0.49 (inactive).

In the case of `COc1ccc(CCNC(=O)[C@@H]2c3ccccc3C(=O)N(C3Cc4ccccc4C3)[C@H]2c2ccc(CO)cc2)cc1`, the results for the composite z-score (in assay [1]; in the assay on XIP peptide (Xip251-270)) were 1.14 (inactive) and 0.219, respectively. Moreover, the z-score in assay [2] was -0.268; in assay [3] it was -3.47 (inactive); in assay [4], -0.222 (inactive); in assay [5], -0.28 (inactive).

For the origin of these results see PubChem BioAssay.
